{"source": "PubChem BioAssay AID1508600", "about": "(Functional Genomics Laboratory (NCATS/FGL), 2020)", "note": "Out of some 53,000 sequences screened, about 3,700 (7%) were called active. Only a selection was taken, and actives are over-represented in it overall. Values without a mark were called inactive.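 The calls were made as follows: active = gene knockdowns whose robust z-score for IL-1 alpha signal is at least 2 or at most -2, so actives lie on both sides; inactive = the rest.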"}
{"test": "Components of the Cytosolic LPS Sensing Pathway: Gene Identification via Genome-wide siRNA Screen;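 also: robust z of the log signal after scaling to non-targeting control siRNA wells of the plate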", "conditions": "RAW264.7 macrophages, IL-1a HTRF, actives lie on both sides, screened at 100 nM (by protocol), cells primed 5 h with Pam3CSK4 first", "method_in_brief": "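RAW264.7 mouse macrophages reverse-transfected with single siRNAs (100 nM final) for 48h, primed with Pam3CSK4 for 5 hours, then transfected with LipidA for 24 hour. Supernatant IL-1a read by HTRF; values normalized to negative-control median, log-transformed robust z-scores.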"}
{"sequence": "GGAAACUUAAGCAAAUUCUTT against Gprc6a", "z-score": "3.11 (active)"}
{"sequence": "GGCCUACCUGGUUGAGAAATT against Spam1", "z-score": 1.44}
{"sequence": "CCUCAUUCAGGGAGUUCCATT against 2200002J24Rik", "z-score": -1.52}
{"sequence": "GCUCAAAACAAUCCACGCCTT against 1700006J14Rik", "z-score": -0.47}
{"sequence": "GGAGCAUCCCGACUACAAGTT against Sox21", "z-score": "3.54 (active)"}
{"sequence": "GGAAAUCACCAACUUGGCCTT against Pou3f3", "z-score": -0.0208}
{"sequence": "CGACACUCAAUGUGAACUUTT against Grtp1", "z-score": -0.881}
{"sequence": "GGAUAAAGAAGGACUCAAATT against Tpbpb", "z-score": "-2.16 (active)"}
{"sequence": "GGUGCAAGUUCCCAUUAUATT against Tpsab1", "z-score": -0.405}
{"sequence": "CGAUGAACACACGUCUUAUTT against Dtl", "z-score": "2.05 (active)"}
{"sequence": "GCACAUGGGAGACUAUGAATT against Necab2", "z-score": -1.14}
{"sequence": "GGAGUUCCUAUUUAAUCCCTT against Hoxb8", "z-score": -0.419}
{"sequence": "GGUUCCUCUUGUGAGUGCCTT against Gpr137b", "z-score": -0.974}
{"sequence": "GGCAACCAUAGACGAUGAATT against Rerg", "z-score": "-2.38 (active)"}
{"sequence": "GCGAUCAAAAUUGUGUCACTT against Minar2", "z-score": -0.776}
{"sequence": "GGACAAUGAGAUUCUUCUCTT against Mptx1", "z-score": -1.58}
{"sequence": "GGAUUUCUACCAGCUCGUGTT against Pop5", "z-score": 1.62}
{"sequence": "CCGAAGUGCAACAAGCCAATT against Abl2", "z-score": 1.17}
{"sequence": "GGGUAGGAAACAAACACAGTT against Cox11", "z-score": -0.234}
{"sequence": "GCGACUUCAGAUUUCAUUATT against Srsf2", "z-score": -0.439}
{"sequence": "CCAAAUGCUUAUCUCUACATT against Dock6", "z-score": 0.00388}
{"sequence": "GGUUCUGGAGAACAGAGUCTT against 4930483J18Rik", "z-score": -0.44}
{"sequence": "GCUGGCUGUUUCACUACAGTT against Tdh", "z-score": "3.19 (active)"}
{"sequence": "GCAAUGGACUGACAUGUCATT against Csdc2", "z-score": -0.339}
{"sequence": "GGUUUAAGAAUGAAGUGGATT against Mtmr3", "z-score": -1.18}
{"sequence": "GGGUAUAUAAGCAGCACCATT against Rdh9", "z-score": 0.736}
{"sequence": "GGUUUCAGAGCUAAACCCUTT against Larp4b", "z-score": 0.235}
{"sequence": "GACCAGUGACAAGACCAUCTT against Unc45b", "z-score": 0.352}
{"sequence": "GGAACAGGAAUAUGAAAGATT against Olfr836", "z-score": -0.903}
{"sequence": "CCAUAAAUCACUCAGUUUGTT against Adad1", "z-score": 0.222}
{"sequence": "GCCCAACUAAGCAAUAAUATT against Fam216b", "z-score": 0.395}
{"sequence": "GGAUCGGUGAGAUUGUAGCTT against Phyhd1", "z-score": -0.177}
{"sequence": "GCGAUCUAGAAAUUGACAATT against St13", "z-score": -0.59}
{"sequence": "GGGAAUUACAGCACACAAUTT against Treml4", "z-score": -0.21}
{"sequence": "GGUGUGUAUGGUGCUAGGATT against Olfr1507", "z-score": "-2.43 (active)"}
{"sequence": "GCGAUCCUGACUUGUUCAATT against Kdm6b", "z-score": "2.27 (active)"}
{"sequence": "GCCACCCACCUAAAAUCAATT against Rcsd1", "z-score": -0.216}
{"sequence": "GGCUAAAAUAAAGAAGAAGTT against Cfap100", "z-score": 0.00546}
{"sequence": "GCAUCAUGGUCACAAAUGGTT against Ncr1", "z-score": -0.613}
{"sequence": "GGGACAAUUCUGGAUUAAATT against 9330155M09Rik", "z-score": -0.639}
{"sequence": "CCUUCUGUAUAGGUUCUGGTT against Slc41a3", "z-score": 0.716}
{"sequence": "GGCAUAACCAAAAGAAAGUTT against 4933427E11Rik", "z-score": 0.648}
{"sequence": "GGCUCCUACCAAUCUCACUTT against Calcr", "z-score": -0.548}
{"sequence": "CUAUCAAGGGCAGUCAACUTT against Olfr1208", "z-score": "-2.38 (active)"}
{"sequence": "GGGCUUCAUCAACUAUCUUTT against Spint1", "z-score": 1.03}
{"sequence": "GGAGGCAUGCCCUAUGAAUTT against Zfp11", "z-score": 1.4}
{"sequence": "GGACUAUUUGGAAACCUCCTT against Olfr1366", "z-score": -0.304}
{"sequence": "GUUGCCAGAUUUGGAUAUUTT against Abcg5", "z-score": 0.664}
{"sequence": "CGAAAAUAUGGAUACUACUTT against Ippk", "z-score": 0.732}
{"sequence": "GCAGCUUUGAAAUUGUCCATT against Stard5", "z-score": -1.72}
{"sequence": "GGAGAUCAUGCUCAAGAACTT against Dgke", "z-score": 0.176}
{"sequence": "GGGCAUUUCUUCAGCUAAUTT against Tfec", "z-score": -1.04}
{"sequence": "GCUCUAAACAUGAUUCAAGTT against Akap9", "z-score": 1.17}
{"sequence": "GGCUGCCUUGCUGAUUUGATT against Boc", "z-score": 0.762}
{"sequence": "CCACCGAAAUCCUUAUUUUTT against Ppargc1a", "z-score": 0.522}
{"sequence": "GGUGGUUUAAGAAAUCAAATT against Dolpp1", "z-score": 0.34}
{"sequence": "GGUGGUGACCUUGGAUGUUTT against Gstp3", "z-score": -0.00982}
{"sequence": "CCUAACCAAGAUCCAAUCUTT against 6330549D23Rik", "z-score": "-2.85 (active)"}
{"sequence": "GGUUUUGACAUCACAUUCUTT against Mtfr2", "z-score": 1.34}
{"sequence": "GCCUCAUCAAUCCACUGCATT against Mtss2", "z-score": -0.956}
{"sequence": "GGUUUUAAAGCAUCUUCGUTT against Pard6g", "z-score": -0.284}
{"sequence": "GGGCCUGGAUUACUUACACTT against Srpk1", "z-score": "4.83 (active)"}
{"sequence": "GGUGUUAGAUUCUUUGUAATT against Cst6", "z-score": "2.04 (active)"}
{"sequence": "GGUCUAGCUCUGAAACAUCTT against Pms2", "z-score": "2.27 (active)"}
{"sequence": "CCGAAUAGUAGAUAUUAGATT against Zbtb1", "z-score": -0.628}
{"sequence": "GGUUUUCAGUACAUCCUGGTT against Cryba4", "z-score": 0.183}
{"sequence": "GGACCCAAAUCUUUUUAGATT against Wac", "z-score": -1.03}
{"sequence": "GGCUAUGCUUCUUUCCUUUTT against Cfhr1", "z-score": 0.846}
{"sequence": "GGAAAUCUGAGUGUGCACUTT against Pcdhgb1", "z-score": 1.45}
{"sequence": "GGUGAAAACGUGGUUCCAGTT against Bsx", "z-score": -0.0072}
{"sequence": "GGGAAUUUAAUUUUUCGUGTT against Sfn", "z-score": -0.642}
{"sequence": "GGCAAUAUUUCAGAACCUGTT against Tfb2m", "z-score": 0.44}
{"sequence": "CCUAUGAUUCAGCAAUACUTT against Col17a1", "z-score": 0.677}
{"sequence": "GGGAGAAUUGUAGAUUAUUTT against Myo10", "z-score": 0.475}
{"sequence": "GGCUAAUUCUCAAAGAGAUTT against Dnttip2", "z-score": -1.87}
{"sequence": "GGCGAAAAGCCGUUCCAUUTT against E430018J23Rik", "z-score": 0.664}
{"sequence": "CCUCCUUAUCCAUAAUAUUTT against Slc35a3", "z-score": 0.727}
{"sequence": "CAGGCUGGUUACUUUGGCUTT against Lhfpl5", "z-score": -0.246}
{"sequence": "GGUGGAUUAAGUCUCAAAATT against Pcdhb22", "z-score": 0.592}
{"sequence": "GGGCAGUCCGUUUCUUAACTT against Kptn", "z-score": 0.815}
{"sequence": "GGCGAUUUACAACUUUGGATT against H2aw", "z-score": 0.0941}
{"sequence": "GGAUUGCUUUUGAGCAACATT against Ccdc125", "z-score": "-2.05 (active)"}
{"sequence": "CGGUACUAAACAUUACCUCTT against Olfr633", "z-score": 0.957}
{"sequence": "GCUGAUCAUCCGUUUCACUTT against Hdc", "z-score": -0.227}
{"sequence": "GGCCUCAAAUACCAUAACATT against Zfp941", "z-score": 0.000237}
{"sequence": "GGACACAACUCAUUUUCAGTT against Prg3", "z-score": -1.61}
{"sequence": "GGAAAAUAAGCAUAGUGAUTT against Spesp1", "z-score": -0.35}
{"sequence": "GCUGAUGAACGAAUACAACTT against Kcnk5", "z-score": 1.25}
{"sequence": "GGUUAUCUUCUUGACAGAATT against Nmur2", "z-score": 1.42}
{"sequence": "GGAUGUCUAGUUAUACAUUTT against Mbd3l1", "z-score": 1.21}
{"sequence": "GCCAGUUAUGAGCAACACCTT against Slc46a1", "z-score": "-2.14 (active)"}
{"sequence": "GGAACAAAGAAGUCAAAGATT against Olfr16", "z-score": -0.765}
{"sequence": "GGAAAAGAUGCCUGUAUUUTT against Sgcd", "z-score": -0.422}
{"sequence": "GGACUAUGCAGUUUUAUUGTT against Chrac1", "z-score": -0.201}
{"sequence": "GGAGAGCCUUAUUCAUCGCTT against H2-DMb2", "z-score": -0.0566}
{"sequence": "CCUCAUAGGCUUGACAAUUTT against Exoc2", "z-score": -0.0626}
{"sequence": "GCCAUAUAAGAUUCUUGUGTT against Pi4kb", "z-score": -0.63}
{"sequence": "GCAGGACAACCAGCUGGUATT against Tmem107", "z-score": "3.43 (active)"}
{"sequence": "GGCUUUCUCCCAGCAAUAGTT against Scrt1", "z-score": -1.97}
{"sequence": "GGAUAUUGCCAGUAAUUAATT against Kif21a", "z-score": 0.212}
{"sequence": "GGUAGAUGAACUUUAAAGATT against Syt13", "z-score": -0.846}
{"sequence": "GGAGUGGAAGAAGAAGUAUTT against Agap3", "z-score": 0.177}
{"sequence": "CCAAUGGUCAGGAGUGUAGTT against Prpsap2", "z-score": -0.766}
{"sequence": "CCGACCAGAAGCUUUAAAGTT against Msrb1", "z-score": 1.05}
{"sequence": "GGAAACAAGGAAGCAAUUATT against Psmd1", "z-score": "-3.01 (active)"}
{"sequence": "GGUCUCUGGUAAGAAGAGCTT against Zfp276", "z-score": "2.95 (active)"}
{"sequence": "GGGUAGCUACGAAGAGGAATT against Ros1", "z-score": 1.72}
{"sequence": "CGGGCAGUACUAUGAUUUGTT against Ppp1cc", "z-score": "2.09 (active)"}
